Results published in PubChem BioAssay AID449762 (Southern Research Specialized Biocontainment Screening …, 2010).
Screen size: about 330,000 compounds; about 1,900 (0.58%) were called active. Inconclusive results (about 4%) are left out. A selection follows. Entries with a potency or affinity are not part of this list. A number with no mark means an inactive call. No stated cut-off is given here; in the data, inconclusive means inhibition above about 70% without an active follow-up result; inactive means below that.

Test: M. tuberculosis growth inhibition, HTS (AID 449762);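 further: bacterial growth assessed after seven days of incubation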
Details: M. tuberculosis H37Rv growth inhibition, 7H9 media; at 25 µM; stronger effect = higher value

Row | SMILES | inhibition
1 | Cc1ccc(NC(=O)C2CCN(c3cnccn3)CC2)cc1 | -0.63%
2 | CCCc1ccc(NC(=O)C2CCCN(c3cnccn3)C2)cc1 (stereo not drawn) | 3.51%
3 | COc1ccc(NC(=O)C2CCCN2S(=O)(=O)c2ccc3c(c2)CCC(=O)N3)cc1 (stereo not drawn) | -21%
4 | CCCn1c(CCc2ccccc2)nnc1SCC(=O)N1CCCC1 | -5.53%
5 | C[C@]12CCC(=O)C=C1CC[C@@H]1C2[C@H](O)C[C@]2(C)C(=O)CCC12 (stereo partly drawn) | 2.16%
6 | Cc1cc(NC(=O)c2cc(-c3cccnc3)nc3c(C)c(C)ccc23)no1 | 2.95%
7 | Cc1nnc(NC(=O)c2cc(-c3ccncc3)nc3c(C)cccc23)s1 | 9.24%
8 | CCN(CC)S(=O)(=O)c1cccc(-c2n[nH]c(=S)n2CC(C)C)c1 | 4.49%
9 | COC(=O)N(NC(=O)C(O)(CCC(C)C)CCC(C)C)c1ccccc1 | 2.67%
10 | CCOC(OCC)P(=O)(C(C)C)C(C)C | -4.61%
11 | Cc1ccc(-c2nnc3c(C(F)(F)F)nc4ccccc4n23)cc1 | 0.23%
12 | CC(C)c1cc(-c2cc(-c3ccccc3)on2)nc(NC2CCCC2)n1 | 5.62%
13 | Cc1cc(-c2cc(-c3ccc(Cl)cc3)on2)nc(NC2CCCC2)n1 | 31.4%
14 | CCCCN(C)C(=O)CC(NS(=O)(=O)c1ccc(NC(C)=O)cc1)C(C)C (stereo not drawn) | 0.04%
15 | Cc1ccc(-n2nnnc2CNC(=O)c2ccc(Br)o2)cc1C | 11.2%
16 | O=C(NCc1nnnn1-c1ccc(Cl)cc1)c1ccc(Br)o1 | -0.54%
17 | O=C(O)C1C2C=CC(C2)C1C(=O)NCc1ccc(Cl)cc1Cl (stereo not drawn) | 7.08%
18 | Oc1ccccc1-c1cc(C(F)(F)F)nc(-c2ccccc2)n1 | 6.24%
19 | Oc1ccccc1-c1cc(C(F)(F)C(F)F)nc(-c2ccccc2)n1 | 12.1%
20 | COc1ccc(C)cc1N/C(N)=N/c1nc(C)cc(C)n1 | 5.92%
21 | Cc1cc(C)nc(/N=C(\N)Nc2cc([N+](=O)[O-])ccc2C)n1 | 1.78%
22 | CC(=O)N/C(=C\c1ccccc1)C(=O)OCC(=O)NC(C)C12CC3CC(CC(C3)C1)C2 (stereo not drawn) | 10.4%
23 | O=C(CCC(=O)OCc1ccc([N+](=O)[O-])cc1)Nc1ccccc1Cl | -11.9%
24 | CC(C)(C)NC(=O)C(=O)NNC(=O)c1ccccc1 | -5.28%

Row | SMILES | inhibition
25 | CC(C)(C)c1ccc(C(=O)NNC(=O)c2ccc(Cl)cc2)cc1 | -6.43%
26 | Cc1cc(C)c(S(=O)(=O)c2cc(F)ccc2C)c(Cl)n1 | 6.18%
27 | Cc1cc(/C([O-])=C(/C(=S)Nc2ccc(F)cc2)[n+]2ccccc2)c(C)n1-c1ccc(F)cc1 | -9.36%
28 | Cc1cc(/C([O-])=C(/C(=S)Nc2ccccc2)[n+]2ccccc2)c(C)n1-c1ccccc1 | 38.1%
29 | CC(CC(=O)N1CCN(S(=O)(=O)c2ccc(Cl)cc2)CC1)n1cncn1 (stereo not drawn) | 7.22%
30 | Cc1cc2nncn2c(Cc2ccccc2)n1 | -5.06%
31 | CCCNC(=O)c1onc(CSc2ccccc2)c1C(=O)NCCC | 3.78%
32 | CCc1cc2c(=O)n(CC(C)C)cnc2s1 | 13.2%
33 | CCc1cc2c(=O)n(CC(=O)NC3CCCCC3)cnc2s1 | -19.5%
34 | Cc1sc2ncn(CC(=O)N(CC(=O)NC3CCCC3)Cc3cccs3)c(=O)c2c1C | -6.3%
35 | O=C(CCc1nc(-c2ccccc2F)no1)NCCc1ccccc1Cl | -5.37%
36 | CC(=O)Oc1ccc(C(=O)Nc2cccc(C(=O)c3ccc(C)c(C)c3)c2)cc1 | 6.87%
37 | O=C(N/N=C/c1ccc(O)cc1)c1cc[n+](Cc2ccccc2)cc1 | -5.45%
38 | O=C(C[n+]1cccc(C(=O)N/N=C/c2ccc(Br)cc2)c1)c1ccccc1 | -3.73%
39 | Cn1c(=O)n(C)c2cc([N+](=O)[O-])c(N3CCN(S(=O)(=O)c4ccc(C(C)(C)C)cc4)CC3)cc21 | -9.94%
40 | Cc1ccc(OCc2nc(C#N)c(N3CCN(Cc4ccccc4)CC3)o2)cc1 | -9.38%
41 | CCN1CCN(c2oc(COc3ccc(Cl)cc3)nc2C#N)CC1 | 8.42%
42 | CCCc1nc2oc3c(NCc4ccccn4)ncnc3c2c2c1COC(C)(C)C2 | -3.19%
43 | CCOc1ccc(N2CC(C(=O)N3CCCCCC3)CC2=O)cc1 (stereo not drawn) | -1.61%
44 | COc1ccc(NC(=O)CSc2nnc3ccc(-c4ccccn4)nn23)c(OC)c1 | -1.07%
45 | CNCc1ccccc1OCC(=O)Nc1ccccc1 | -16.8%
46 | CC(C)(CO)NCc1ccccc1OCC(=O)Nc1ccccc1 | -10.3%
47 | CCc1cc2c(SCC(=O)c3cccs3)ncnc2s1 | -6.51%
48 | CCNCC(=O)N1c2ccccc2CCc2ccc(NC(=O)OCC)cc21 | 8.22%

Row | SMILES | inhibition
49 | CCNCC(=O)N1c2ccccc2CCc2ccc(NC(C)=O)cc21 | -1.99%
50 | Cc1ccc(Oc2ccc(Oc3ccc(C)cc3)nn2)cc1 | 1.77%
51 | O=C(CN1CCN(S(=O)(=O)c2ccccc2)CC1)N1CCCCC1 | -3.13%
52 | CN(C)CCCn1c(NCc2ccc3c(c2)OCO3)nc2ccccc21 | -3.55%
53 | CCCn1c(NCc2ccc3c(c2)OCO3)nc2ccccc21 | 13.3%
54 | CNC(=O)c1c(NC(=O)c2ccco2)sc2c1CCC2 | 8.18%
55 | O=C(CCNS(=O)(=O)c1ccccc1)NNC(=O)COc1ccccc1F | 0.68%
56 | CCCOC(=O)c1cccc(NC(=O)COc2ccc([N+](=O)[O-])cc2)c1 | 66.4%
57 | CC(=O)C(C)Oc1ccc(Cc2ncc(C(F)(F)F)cc2Cl)cc1 (stereo not drawn) | 10.2%
58 | NC(=O)COc1ccc(Cc2ncc(C(F)(F)F)cc2Cl)cc1 | 5.51%
59 | C=CCn1c(SCC(=O)c2c(N)n(C)c(=O)n(C)c2=O)nnc1-c1ccoc1C | 2.92%
60 | CC(Sc1nnc(-c2cccnc2)n1N)C(=O)N1CCOCC1 (stereo not drawn) | -0.03%
61 | COc1cc(C(=O)NCCC(=O)NCCN2CCCCCC2)cc(OC)c1OC | -5.5%
62 | COC(=O)COc1ccc(S(=O)(=O)NCCC2=CCCCC2)cc1 | 59.1%
63 | CCCNS(=O)(=O)c1ccc(OCC(=O)NCCC2=CCCCC2)cc1 | -5.92%
64 | CC1CC(NS(=O)(=O)c2cc3c4c(c2)CCN4C(=O)CC3)CC(C)(C)C1 (stereo not drawn) | 12.2%
65 | O=c1[nH]cnc2c1c(-c1ccccc1)cn2-c1ccccc1 | 5.31%
66 | Cc1ccc(-n2cc(-c3ccccc3)c3c(=O)[nH]cnc32)cc1 | 8.81%
67 | COc1ccc(CCNC(=O)c2[nH]c(C)c(C(C)=O)c2C)cc1OC | -6.23%
68 | O=C(/C=C/c1ccco1)Nc1ccc(-c2nc3ccccc3[nH]2)cc1 | -5.99%
69 | Cc1ccc(-c2nc3ccccc3[nH]2)cc1NC(=O)/C=C/c1ccco1 | 7.41%
70 | COC(=O)c1nnn(-c2nonc2N)c1CSc1ccccn1 | -4.14%
71 | Cc1ccc(NC(=O)c2ccccc2SCC(=O)N2CCCC2)cc1S(=O)(=O)N(C)C | -1.08%
72 | CC(C)(C)NC(=O)C(c1c[nH]c2ccccc12)N(C(=O)Cn1nnc(-c2ccc(Cl)cc2)n1)c1ccccc1F (stereo not drawn) | 2.56%

Row | SMILES | inhibition
73 | COc1cccc(N(C(=O)Cn2nnc(-c3ccc(C)cc3)n2)C(C(=O)NC(C)(C)C)c2c[nH]c3ccccc23)c1 (stereo not drawn) | -12.2%
74 | Cc1cc([N+](=O)[O-])nn1CC(=O)Nc1cnc2ccccc2c1 | -3.67%
75 | Cc1ccc(CCNC(=O)c2nn(C)c3c2CS(=O)(=O)c2ccccc2-3)cc1 | 3.98%
76 | CCOC(=O)C1CCN(C(=S)NC(=O)c2cccs2)CC1 | 0.89%
77 | O=C(NC(=S)N1CCCCC1)c1cccs1 | 4.84%
78 | Cn1c(-c2ccsc2)c(-c2cccs2)c2cc(-c3ccc4cc[nH]c4c3)ccc21 | -1.89%
79 | Cc1ccc(NC(=O)C(c2ccccc2)N2CCN(C(=O)c3ccco3)CC2)cc1Cl (stereo not drawn) | -11.9%
80 | Cc1nn(-c2nc3ccccc3[nH]2)c(=O)c2ccccc12 | 5.73%
81 | Cc1nn(-c2nc3ccccc3s2)c(N)c1-c1ccc(Cl)cc1 | 1.29%
82 | Cc1cc(C)nc(NS(=O)(=O)c2ccc(NS(=O)(=O)c3ccccc3)cc2)n1 | -6.64%
83 | CC1(C)Cc2c(sc3c2C(=O)N(c2ccccc2)C2=NCCCN23)CO1 | 1.18%
84 | CCOC(=O)c1csc(NC(C)=O)n1 | 0.4%
85 | CCCC(=O)Nc1nc(C(=O)OCC)cs1 | 2.98%
86 | O=C(c1ccc(Cl)cc1)C1CCCN(Cc2cccc3cccnc23)C1 (stereo not drawn) | 9.96%
87 | O=C(CCCOc1ccc(Cl)cc1)Nc1cccc(C(=O)O)c1 | 7.01%
88 | O=C(OCCN1CCCCC1)c1cc2ccccc2o1 | -14.3%
89 | O=C(OCCN1C(=O)c2ccccc2C1=O)c1ccco1 | -9.08%
90 | COc1ccccc1/C=C/C=N/n1c(C2CCCCC2)n[nH]c1=S | 0.81%
91 | CC(=O)c1ccc(N2CCN(C(=O)c3cc(-c4ccncc4)nc4ccc(Cl)cc34)CC2)cc1 | 7.21%
92 | CN1CCN(CCCNC(=O)c2ccc(/C=C3\Oc4ccccc4N(Cc4ccccc4F)C3=O)cc2)CC1 | 57.7%
93 | Cc1cccc(CN2C(=O)/C(=C\c3ccc(C(=O)NCCN4CCOCC4)cc3)Sc3ccccc32)c1 | 49.5%
